# Reference: the supplement of paper PMC6609913
# Counter-ions that a name gives are not always drawn. ± gives the standard deviation of the averaged measurements. The full ranking holds about 1,300 compounds; the median of “normalised cell viability” is about 1, and the lowest 2% start at about 0.14. Many of the other results were omitted from the sample, so the lowest values are more common in it than they were.
# Test system: V-C8 (BRCA2-deficient hamster cells)
# Test: normalised cell viability (fraction of plate median); higher = more viable cells (less toxic)
# Settings: 5 µM
# Procedure, shortened: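 Cell viability was measured with a resazurin assay, normalised to the plate median (modified robust per cent of sample) and averaged over triplicate wells. Hamster V-C8 cells lacking BRCA2 and V-C8 cells with BRCA2 restored were seeded in 96-well plates. After 24 h, library drugs from 10 mM DMSO stocks were added at a final 5 μM in 100 μl medium and left for 3 days (screen 1) or 6 days (screen 2), with solvent-only wells alongside.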
compound,measurement,setting,value
COc1cc([C@@H]2c3cc4c(cc3[C@H](O)[C@H]3COC(=O)[C@H]23)OCO4)cc(OC)c1OC [Podophyllotoxin],normalised cell viability,treatment time: 3 days,0.126 ± 0.01
same,normalised cell viability,treatment time: 6 days,0.143 ± 0.0037
CC(C)(C)NCC(O)c1ccccc1Cl (stereo unspecified) [Tulobuterol],normalised cell viability,treatment time: 3 days,1.07 ± 0.015
same,normalised cell viability,treatment time: 6 days,1.05 ± 0.086
C[C@@H]1C[C@@H]([C@H](O)CC2CC(=O)NC(=O)C2)C(=O)[C@@H](C)C1 [Cycloheximide],normalised cell viability,treatment time: 3 days,0.132 ± 0.0063
same,normalised cell viability,treatment time: 6 days,0.142 ± 0.0068
CCC1(C)CC(=O)NC(=O)C1 [Bemegride],normalised cell viability,treatment time: 3 days,0.925 ± 0.075
same,normalised cell viability,treatment time: 6 days,1.06 ± 0.055
C[N+]1(C)[C@@H]2CC[C@H]1C[C@@H](OC(=O)C(CO)c1ccccc1)C2 (stereo partly specified) [Methylatropine nitrate],normalised cell viability,treatment time: 3 days,1.11 ± 0.021
same,normalised cell viability,treatment time: 6 days,1.15 ± 0.091
C[C@]12CC[C@H]3[C@@H](CCC4=CC(=O)CC[C@@H]43)[C@@H]1CC[C@@H]2O [Nandrolone],normalised cell viability,treatment time: 3 days,0.993 ± 0.11
same,normalised cell viability,treatment time: 6 days,1.02 ± 0.028
C=CCC1(CC(C)C)C(=O)NC(=O)NC1=O [Butalbital],normalised cell viability,treatment time: 3 days,1.1 ± 0.031
same,normalised cell viability,treatment time: 6 days,1.079 ± 0.0048
"NCC(O)c1ccc(O)cc1 (racemic) [(+,-)-Octopamine hydrochloride]",normalised cell viability,treatment time: 3 days,1.02 ± 0.083
same,normalised cell viability,treatment time: 6 days,1.1 ± 0.083
C[N+](C)(C)CCCCCCCCCC[N+](C)(C)C [Decamethonium bromide],normalised cell viability,treatment time: 3 days,1.18 ± 0.34
same,normalised cell viability,treatment time: 6 days,1.019 ± 0.0077
"CC[C@@]1(O)C(=O)OCc2c1cc1n(c2=O)Cc2cc3ccccc3nc2-1 [Camptothecine (S,+)]",normalised cell viability,treatment time: 3 days,0.148 ± 0.0039
same,normalised cell viability,treatment time: 6 days,0.109 ± 0.008
CO[C@]12C[C@@H](COC(=O)c3cncc(Br)c3)CN(C)[C@@H]1Cc1cn(C)c3cccc2c13 [Nicergoline],normalised cell viability,treatment time: 3 days,0.886 ± 0.074
same,normalised cell viability,treatment time: 6 days,0.994 ± 0.033
CN1C[C@H](CNC(=O)OCc2ccccc2)C[C@@H]2c3cccc4c3c(cn4C)C[C@H]21 [Metergoline],normalised cell viability,treatment time: 3 days,0.1447 ± 0.00066
same,normalised cell viability,treatment time: 6 days,0.133 ± 0.017
C[N+]1([O-])[C@@H]2C[C@@H](OC(=O)[C@H](CO)c3ccccc3)C[C@H]1[C@@H]1O[C@@H]12 (stereo partly specified) [Scopolamin-N-oxide hydrobromide],normalised cell viability,treatment time: 3 days,0.997 ± 0.074
same,normalised cell viability,treatment time: 6 days,0.945 ± 0.092
C=C1[C@@H]2CC[C@H]3[C@]4(C)C[C@H](O[C@@H]5O[C@H](CO)[C@@H](OS(=O)(=O)O)[C@H](OS(=O)(=O)O)[C@H]5OC(=O)CC(C)C)C[C@@H](C(=O)O)[C@H]4CC[C@]3(C2)[C@@H]1O [Atractyloside potassium salt],normalised cell viability,treatment time: 3 days,1.05 ± 0.051
same,normalised cell viability,treatment time: 6 days,1.09 ± 0.079
CC[C@@]1([C@@H]2O[C@@H]([C@H]3O[C@@](O)(CO)[C@H](C)C[C@@H]3C)C[C@@H]2C)CC[C@H]([C@]2(C)CC[C@]3(C[C@H](O)[C@@H](C)[C@@H]([C@@H](C)[C@@H](OC)[C@H](C)C(=O)O)O3)O2)O1 [Monensin sodium salt],normalised cell viability,treatment time: 3 days,0.156 ± 0.0082
same,normalised cell viability,treatment time: 6 days,0.128 ± 0.0063
C[C@]12CC[C@@H]3c4ccc(OC(=O)N(CCCl)CCCl)cc4CC[C@H]3[C@@H]1CC[C@@H]2O [Estramustine],normalised cell viability,treatment time: 3 days,0.175 ± 0.019
same,normalised cell viability,treatment time: 6 days,0.213 ± 0.013
Oc1cc(Cl)ccc1Oc1ccc(Cl)cc1Cl [Triclosan],normalised cell viability,treatment time: 3 days,0.974 ± 0.022
same,normalised cell viability,treatment time: 6 days,1 ± 0.02
CN1C[C@H](C(=O)N[C@]2(C)O[C@@]3(O)[C@@H]4CCCN4C(=O)[C@H](Cc4ccccc4)N3C2=O)C[C@@H]2c3cccc4[nH]cc(c34)C[C@H]21 [Dihydroergotamine tartrate],normalised cell viability,treatment time: 3 days,1.06 ± 0.024
same,normalised cell viability,treatment time: 6 days,1.02 ± 0.12
